39 compounds from PubChem BioAssay (NCI) can be followed below.

The panel holds about 79,000 compounds, 15% with a hit somewhere; the sample as a whole holds those more often. Activity calls are given as the source filed them. Rule as the data show it: active = growth inhibition above about 70%; inactive = the rest.

One assay is described as follows: NCI Yeast Anticancer Drug Screen. Data for the wt1 strain (AID 149).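 Also: 0% = growth of vehicle-treated wt1 cultures.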 As to conditions: S. cerevisiae wt1 strain (SPY 50644) growth inhibition; at 11.0 µM; active compounds read high. The method, boiled down:
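Readout: yeast growth inhibition, normalised to vehicle controls, in the wt1 strain exposed to test compounds.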
`CCCc1cc(C(=O)OCC)cc(CCC)c1O`: the growth inhibition was -9% (inactive).

In the case of `CC(C)[N+]([O-])(CCCNc1c2ccccc2nc2cccc([N+](=O)[O-])c12)C(C)C`, the growth inhibition is 18% (inactive).

For the compound `COc1cc2c3c(cccc3c1)C(=O)N(CCN(C)C)C2=O`, the growth inhibition is -10% (inactive).

Regarding `NC(=O)NN=C(CS)CS`, the growth inhibition is -1% (inactive).

Take `Cc1ccc(NC(=O)/C(Cl)=C(\Cl)C(=O)O)cc1C`: the growth inhibition was 2% (inactive).

For the compound `CCN(CC)CC[n+]1ccc2c(C)c3[nH]c4ccc(O)cc4c3c(C)c2c1`, the growth inhibition was 3% (inactive).

On to `CC(CC(C)(C)[N+](C)(C)C)[N+](C)(C)C` (stereo not drawn), for which the growth inhibition was -3% (inactive).

With `COc1ccc(OC)c2cc3ccccc3cc12`, the growth inhibition is -12% (inactive).

On to `Nc1ncncc1C(C1=C(O)COC1=O)C1=C(O)COC1=O`, for which the growth inhibition is -3% (inactive).

Turning to `CSC1=NNC(SC)=NN1`, the growth inhibition is -6% (inactive).

For the compound `Cc1c(Cl)ccc2c1S(=O)(=O)c1cccc(Cl)c1-2`, the growth inhibition was -1% (inactive).

As for `[O-][n+]1c2ccc(O)cc2nc2ccc(Cl)cc21`, the growth inhibition was 23% (inactive).

In the case of `COc1ccc2ccc3ccccc3c2c1C=O`, the growth inhibition was -5% (inactive).

For `Nc1ccc2c(c1)C(=O)c1cccc(N)c1C2=O`, the growth inhibition was 24% (inactive).

In the case of `O=C(c1ccc(Cl)cc1Cl)C(Cl)Cl`, the growth inhibition was 3% (inactive).

Regarding `COc1cc(C(=O)/C=C/c2ccccc2O)ccc1O`, the growth inhibition was 98% (active).

As to `O=Cc1cccc2ccc3ccccc3c12`, the growth inhibition is -8% (inactive).

In the case of `O=C(Nc1ccc(Cl)cc1)OCC#CCCl`, the growth inhibition is 12% (inactive).

Regarding `Cn1ccnc1Oc1ccc(Cl)cc1`, the growth inhibition was 22% (inactive).

For `c1ccc2c(c1)C(=NCCCN1CCCCCC1)c1cccn1-2`, the growth inhibition was 2% (inactive).

Consider `C/C(=N\O)C1CC2C=C(C#N)C1N(Cc1ccccc1)C2` (stereo not drawn), for which the growth inhibition was 1% (inactive).

For `O=[N+]([O-])C(=C(Sc1ccccc1)Sc1ccccc1)C(Cl)=C(Cl)Cl`, the growth inhibition is 25% (inactive).

`CCCCCCCCCC/C=C\C(=O)O`: the growth inhibition is -35% (inactive).

Take `COc1ccc(N=C2C(=O)Nc3ccc(Br)cc32)cc1`: the growth inhibition was 9% (inactive).

As for `COc1ccccc1C(=O)OCC1CCCN2CCCCC12` (stereo not drawn), the growth inhibition is 7% (inactive).

In the case of `CC(C)(Br)C(=O)/C=C/c1ccc(Cl)c(Cl)c1`, the growth inhibition was -3% (inactive).

`Nc1ccccc1CC(O)C(=O)O` (stereo not drawn): the growth inhibition is 13% (inactive).

Turning to `CC(=O)N/N=C/C(C)(C)C(C)(C)/C=N/NC(C)=O`, the growth inhibition is 2% (inactive).

Regarding `CN(C)c1nc2sc3c(c2c(=O)o1)CCCC3`, the growth inhibition is -4% (inactive).

On to `CC(C)OC(=O)Oc1ccccc1OC(=O)OC(C)C`, for which the growth inhibition is -1% (inactive).

`Cc1ccc(N)c(S)c1`: the growth inhibition is -19% (inactive).

In the case of `O=C(O)c1ccccc1NC(=S)c1ccccc1`, the growth inhibition is -4% (inactive).

Consider `COC(=O)c1ccc(NCC2=CC(=O)C=CC2=O)cc1O`, for which the growth inhibition was 68% (inactive).

Consider `NC(N)=N/N=C\c1c2ccccc2cc2ccccc12`, for which the growth inhibition is -29% (inactive).

As to `COC(=O)CSSCc1ccc([N+](=O)[O-])cc1`, the growth inhibition was 3% (inactive).

For the compound `CCS(=O)(=O)c1ccc(/C=C/C=N/NC(=S)NCC(C)C)cc1`, the growth inhibition is 5% (inactive).

With `N#CC(C(=O)Nc1ccccc1)C1=C(Cl)C(=O)c2ccccc2C1=O` (stereo not drawn), the growth inhibition was 95% (active).

For the compound `C[C@H](CCC(=O)NN)[C@H]1CC[C@H]2[C@@H]3CC[C@@H]4C[C@H](O)CC[C@]4(C)[C@H]3CC[C@]12C`, the growth inhibition is 0% (inactive).

In the case of `CC[n+]1ccc2c(C)c3[nH]c4ccc(O)cc4c3c(C)c2c1`, the growth inhibition was 3% (inactive).

The same assay, now with this note: S. cerevisiae wt1 strain (SPY 50644) growth inhibition; at 33.0 µM; active compounds read high.
For the compound `CCCc1cc(C(=O)OCC)cc(CCC)c1O`, the growth inhibition is -13% (inactive).

As for `CC(C)[N+]([O-])(CCCNc1c2ccccc2nc2cccc([N+](=O)[O-])c12)C(C)C`, the growth inhibition is 78% (active).

Take `COc1cc2c3c(cccc3c1)C(=O)N(CCN(C)C)C2=O`: the growth inhibition was -1% (inactive).

Consider `NC(=O)NN=C(CS)CS`, for which the growth inhibition was 17% (inactive).

In the case of `Cc1ccc(NC(=O)/C(Cl)=C(\Cl)C(=O)O)cc1C`, the growth inhibition was 88% (active).

For the compound `CCN(CC)CC[n+]1ccc2c(C)c3[nH]c4ccc(O)cc4c3c(C)c2c1`, the growth inhibition was 4% (inactive).

As to `CC(CC(C)(C)[N+](C)(C)C)[N+](C)(C)C` (stereo not drawn), the growth inhibition was -3% (inactive).

Regarding `COc1ccc(OC)c2cc3ccccc3cc12`, the growth inhibition is -8% (inactive).

Take `Nc1ncncc1C(C1=C(O)COC1=O)C1=C(O)COC1=O`: the growth inhibition was 0% (inactive).

Consider `CSC1=NNC(SC)=NN1`, for which the growth inhibition was 51% (inactive).

For `Cc1c(Cl)ccc2c1S(=O)(=O)c1cccc(Cl)c1-2`, the growth inhibition was -15% (inactive).

Regarding `[O-][n+]1c2ccc(O)cc2nc2ccc(Cl)cc21`, the growth inhibition is 34% (inactive).

Turning to `COc1ccc2ccc3ccccc3c2c1C=O`, the growth inhibition was -4% (inactive).

In the case of `Nc1ccc2c(c1)C(=O)c1cccc(N)c1C2=O`, the growth inhibition was 49% (inactive).

Take `O=C(c1ccc(Cl)cc1Cl)C(Cl)Cl`: the growth inhibition was 56% (inactive).

As for `COc1cc(C(=O)/C=C/c2ccccc2O)ccc1O`, the growth inhibition was 99% (active).

Take `O=Cc1cccc2ccc3ccccc3c12`: the growth inhibition is 7% (inactive).

`O=C(Nc1ccc(Cl)cc1)OCC#CCCl`: the growth inhibition was 10% (inactive).

`Cn1ccnc1Oc1ccc(Cl)cc1`: the growth inhibition is 50% (inactive).

Turning to `c1ccc2c(c1)C(=NCCCN1CCCCCC1)c1cccn1-2`, the growth inhibition is -1% (inactive).

With `C/C(=N\O)C1CC2C=C(C#N)C1N(Cc1ccccc1)C2` (stereo not drawn), the growth inhibition is -1% (inactive).

With `O=[N+]([O-])C(=C(Sc1ccccc1)Sc1ccccc1)C(Cl)=C(Cl)Cl`, the growth inhibition was 36% (inactive).

`CCCCCCCCCC/C=C\C(=O)O`: the growth inhibition is -23% (inactive).

Consider `COc1ccc(N=C2C(=O)Nc3ccc(Br)cc32)cc1`, for which the growth inhibition was 14% (inactive).

As to `COc1ccccc1C(=O)OCC1CCCN2CCCCC12` (stereo not drawn), the growth inhibition is 76% (active).

In the case of `CC(C)(Br)C(=O)/C=C/c1ccc(Cl)c(Cl)c1`, the growth inhibition was 0% (inactive).

Regarding `Nc1ccccc1CC(O)C(=O)O` (stereo not drawn), the growth inhibition was 42% (inactive).

As for `CC(=O)N/N=C/C(C)(C)C(C)(C)/C=N/NC(C)=O`, the growth inhibition was 27% (inactive).

Take `CN(C)c1nc2sc3c(c2c(=O)o1)CCCC3`: the growth inhibition was 8% (inactive).

On to `CC(C)OC(=O)Oc1ccccc1OC(=O)OC(C)C`, for which the growth inhibition was -3% (inactive).

As to `Cc1ccc(N)c(S)c1`, the growth inhibition was 75% (active).

As for `O=C(O)c1ccccc1NC(=S)c1ccccc1`, the growth inhibition was -5% (inactive).

Turning to `COC(=O)c1ccc(NCC2=CC(=O)C=CC2=O)cc1O`, the growth inhibition was 97% (active).

Take `NC(N)=N/N=C\c1c2ccccc2cc2ccccc12`: the growth inhibition was -27% (inactive).

`COC(=O)CSSCc1ccc([N+](=O)[O-])cc1`: the growth inhibition is 24% (inactive).

For the compound `CCS(=O)(=O)c1ccc(/C=C/C=N/NC(=S)NCC(C)C)cc1`, the growth inhibition was -4% (inactive).

As to `N#CC(C(=O)Nc1ccccc1)C1=C(Cl)C(=O)c2ccccc2C1=O` (stereo not drawn), the growth inhibition is 97% (active).

With `C[C@H](CCC(=O)NN)[C@H]1CC[C@H]2[C@@H]3CC[C@@H]4C[C@H](O)CC[C@]4(C)[C@H]3CC[C@]12C`, the growth inhibition was 0% (inactive).

Turning to `CC[n+]1ccc2c(C)c3[nH]c4ccc(O)cc4c3c(C)c2c1`, the growth inhibition was 9% (inactive).
